esBAF inh: Bmi1 luciferase reporter increase in mESCs, primary screen, esBAF inhibitor project, mouse ES cells, Bmi1 luciferase knock-in, single point. hit rate 2% among 350,000. AID 602393, 2012. 24 h; 100% = twice the neutral-well signal. reporter increase, % at 12.5 µM; in the data active = activation above about 40%;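 also: a rise in the Bmi1 reporter signal indicates esBAF inhibition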
SKN-1 inh: suppressors of acrylamide-induced Pgst-4::GFP reporter in worms, primary screen, SKN-1 inhibitor project, whole organism, uHTS, GFP/RFP fluorescence ratio, strain VP596. C. elegans VP596 Pgst-4::GFP/RFP ratio, 24 h. inhibition, % at 21.8 µM. hit rate 0.49% among 360,000. AID 624304, 2012;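 active = interference check ratio from 0.5 to 1.5 plus GFP to RFP signal ratio inhibition reaching or exceeding a fixed threshold, cut at about 30% in these data, passing the limit was not always enough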
NR3A LBD binder: binders of NR3A ligand-binding domain, primary screen, biophysical, differential scanning fluorimetry, uHTS; Glutamate receptor ionotropic, NMDA 3A (GRIN3A) ligand-binding domain; NR3A LBD differential scanning fluorimetry, Tm shift; 0% = protein alone, 100% = glycine-bound protein; Tm shift relative to glycine control, % at 25 µM; hit rate 2.5% among 340,000; AID 1259313, 2017;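 active = melting temperature shift of at least 10% of the positive control shift, at one fixed dose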
NadD inh: inhibitors of S. aureus NadD, primary screen, biochemical, colorimetric, uHTS; Nicotinate-nucleotide adenylyltransferase NadD (Staphylococcus aureus N315); purified NadD enzyme, colorimetric absorbance read-out; inhibition, % at 20 µM; hit rate 0.78% among 360,000; in the data active = inhibition above about 26%
SMARCA2 act: SMARCA2 (BRM) function activators, primary screen, cell-based, luminescence, high throughput. hit rate 1% among 370,000. AID 652017, 2013. MG213 cells, MMTV-luciferase reporter, dexamethasone, overnight. activation, % at 9.1 µM; in the data active = activation above about 7.8%
Vif imaging: HIV Vif self-association inhibitors, primary screen, imaging, HEK293T, single point; inhibition, % at 7.49 µM; AID 602346, 2012; hit rate 0.35% among 340,000; HEK293T cells, Vif self-association by quenched fluorescence, 24 h; in the data active = inhibition above about 50%, passing the limit was not always enough
Hits are given with their value; i = inactive; ? = inconclusive; nt = no result given. Rows were chosen to be rich in hits. Some 5.2% of all compounds tested hit in one or more screens of this group.

SMILES | esBAF inh | SKN-1 inh | NR3A LBD binder | NadD inh | SMARCA2 act | Vif imaging
CCCCc1ccc(NC(=S)NCc2cccs2)cc1 | nt | i | 11 | i | i | i
CC(=O)Nc1ccc2c(c1)C(=O)c1cccc(C(=O)O)c1-2 | nt | i | 14 | i | i | i
CCC(=O)N1CCN(c2ccc(NC(=O)c3ccc([N+](=O)[O-])o3)cc2)CC1 | nt | i | i | i | i | 73
CN(C)c1nc(N)nc(CSc2nnnn2-c2ccc(F)cc2)n1 | i | i | i | i | i | i
O=C(COC(=O)c1ccccc1)NC(=O)NC1CCCC1 | i | i | nt | i | i | i
CO[C@@H]1CN(C)C(=O)c2ccc(NS(C)(=O)=O)cc2OC[C@@H](C)N(CCC(F)(F)F)C[C@H]1C | i | nt | nt | nt | nt | nt
CCCc1ccc(Oc2cn[nH]c2-c2ccc(O)cc2O)cc1 | i | i | 28 | i | i | i
O=C(CNc1cccc(C(F)(F)F)c1)N/N=C/c1cccc(Br)c1 | nt | i | 28.6 | i | i | i
O=C(Nc1ccccc1)Nc1ccc2ocnc2c1 | 56.6 | i | i | i | i | i
COc1ccc(N/C=C/C(=O)c2cc(OC)c(OC)c(OC)c2)cc1 | i | i | 30 | i | i | i
COc1ccc(N/N=C(\C#N)C(=N)N2CCCCC2)cc1 | 65.1 | i | i | i | i | i
COc1ccc(C(=O)/C=C/c2ccc(O)cc2)c2c1CC(O)C(C)(C)O2 (stereo not given) | i | i | i | i | i | i
Cc1ccc(-c2ccc(C(=O)NCc3ccc(Cl)cc3)o2)c2ccccc12 | i | i | i | 27 | i | i
Cc1cc(Nc2ccccc2Cl)nc(-c2ccccc2O)n1 | i | i | i | i | i | i
COC(=O)C1CCN(C(=O)COC(=O)c2ccc3[nH]c4c(c3c2)CCCC4)CC1 | i | i | i | i | i | i
C[C@H](CO)N1C[C@H](C)[C@H](CN(C)C(=O)C2CC2)Oc2cc(-c3ccccc3F)ccc2S1(=O)=O | i | nt | nt | nt | nt | nt
Cc1nn(CCCC(=O)N2CCc3ccccc3C2)c(=O)c2cc3sccc3n12 | i | i | i | i | i | 85
CCOc1nc(-c2ccccc2)ccc1-c1noc(-c2cccs2)n1 | i | i | i | i | i | i
Brc1ccc(-c2csc(NNC3=NCCCCC3)n2)cc1 | i | i | i | i | i | i
Cc1ccc(NS(=O)(=O)c2ccc(Cl)c(NC(=S)NC(=O)C3CCCCC3)c2)cc1Cl | nt | i | 33 | i | i | i
O=C(N[C@@H]1CC[C@@H](CCNC(=O)c2ccccc2F)O[C@H]1CO)c1ccc2c(c1)OCO2 | i | nt | nt | nt | nt | nt
C[C@@H]1CN([C@H](C)CO)C(=O)c2cc(NC(=O)Nc3ccc4c(c3)OCO4)ccc2O[C@@H](C)CCCCO[C@H]1CN(C)Cc1ccccc1 | i | nt | nt | nt | nt | nt
Cc1ccc(C(=O)Nc2cccc(C(F)(F)F)c2)cc1NC(=O)c1csc(-c2ccncc2)n1 | i | i | i | i | nt | i
CC(C)=CCC12Oc3cc(O)ccc3C1(O)Oc1cc(O)c([C@H]3C=C(C)CC(c4ccc(O)cc4O)[C@H]3C(=O)c3ccc(O)cc3O)c(O)c1C2=O (stereo not given in full) | nt | nt | 68 | nt | nt | nt
O=C(Nc1ccc(N2CCCC2)cc1)c1ccc(Br)o1 | i | i | i | 44 | i | i
SMILES | esBAF inh | SKN-1 inh | NR3A LBD binder | NadD inh | SMARCA2 act | Vif imaging
COc1ccc(CNc2ccc(C)c(C)c2)cc1 | nt | i | i | i | i | i
Cc1noc(C)c1S(=O)(=O)Nc1ccc2c(c1)CC(=O)N([C@@H](C)CO)C[C@H](C)[C@@H](CN(C)S(=O)(=O)c1ccc(F)cc1)O2 | i | nt | nt | nt | nt | nt
Cc1ccccc1S(=O)(=O)NCC[C@@H]1CC[C@H](NC(=O)C2CCCCC2)[C@H](CO)O1 | i | nt | nt | nt | nt | nt
O=S(=O)(c1ccc(Cl)cc1)N1CCN(C(=S)NCC2CCCO2)CC1 (stereo not given) | i | i | 11.1 | i | i | i
CN(C(=O)c1ccco1)c1nnc(-c2ccc(F)cc2)s1 | 57.9 | i | i | i | i | i
O=c1[nH]c(C2CCN(S(=O)(=O)c3ccc(S(=O)(=O)NC4CC4)cc3)CC2)nc2c1nnn2Cc1ccc(F)cc1 | i | i | 10.5 | i | i | i
Cc1c(Cl)c([N+](=O)[O-])nn1CCCC(=O)Nc1cc(Oc2ccccc2)cc([N+](=O)[O-])c1 | i | i | 18.2 | i | i | i
CN1CCN(C(=O)C[C@@H]2C=C[C@@H](NC(=O)Nc3ccccc3F)[C@@H](CO)O2)CC1 | i | nt | nt | nt | nt | nt
O=C(C[C@H]1CC[C@H]2[C@@H](COC[C@@H](O)CN2CC2CCOCC2)O1)NCC1CC1 | i | nt | nt | nt | nt | nt
Cc1ccc(C)c(NC(=S)NC(NC(=O)Cc2ccccc2)C(Cl)(Cl)Cl)c1 (stereo not given) | i | i | 20 | i | i | i
CCOC(=O)c1sc(NC(=O)c2ccc(S(=O)(=O)N3CCOCC3)cc2)cc1C | i | i | 20 | i | i | i
Cc1ccc(S(=O)(=O)N(C)C[C@@H]2Oc3ccc(NS(C)(=O)=O)cc3C(=O)N([C@@H](C)CO)C[C@@H]2C)cc1 | i | nt | nt | nt | nt | nt
Cc1c(C(=O)N/N=C/c2cccc(O)c2)nnn1-c1nonc1N | i | i | 12 | i | i | i
Cc1cc2cc(C(c3nnnn3Cc3ccccc3)N3CCc4ccccc43)c(=O)[nH]c2cc1C (stereo not given) | i | i | i | i | i | i
CC(C)NC(=O)N[C@@H]1CC[C@H](CCNC(=O)C2CCCC2)O[C@@H]1CO | i | nt | nt | nt | nt | nt
COc1ccc(N2CCN(S(=O)(=O)c3c(C)n(C)c(=O)n(C)c3=O)CC2)cc1 | i | i | 11 | i | i | i
CCCC(O)C#Cc1cnc2c(c1)C(=O)N([C@H](C)CO)C[C@H](C)[C@H](CN(C)C(=O)NC1CCCCC1)O2 (stereo not given in full) | i | nt | nt | nt | nt | nt
O=[N+]([O-])c1ccc(C2=NN(c3ccccc3)C(c3ccco3)C2)cc1 (stereo not given) | nt | i | 339 | i | i | nt
CCCNC(=O)N1C[C@H](O)COC[C@@H]2O[C@@H](CC(=O)NCc3ccc(Cl)c(Cl)c3)CC[C@H]21 | i | nt | nt | nt | nt | nt
CCOC(=O)c1ccc(NC(=O)c2cc(F)c(F)cc2Cl)cc1 | i | i | i | i | i | ?
CCOC(=O)c1ccc(-c2ccc(/C=N/NC(=O)c3cncc(Br)c3)o2)cc1 | i | i | i | i | i | 58
C[C@@H](NC(=O)C[C@@H]1C[C@@H]2c3cc(NC(=O)c4ccc5c(c4)OCO5)ccc3O[C@@H]2[C@H](CO)O1)c1ccccc1 | i | nt | nt | nt | nt | nt
Cc1ccc(NC(=O)c2ncn(CC(=O)NCc3ccccc3)n2)cc1C | i | i | i | i | i | nt
Cn1cc(Cl)c(C(=O)Nc2nc3ccccc3s2)n1 | i | i | i | i | 7.9 | i
CCC(=O)Nc1ccc2c(c1)C(=O)N(C)[C@H]1CC[C@H](CC(=O)Nc3cccc(OC)c3)O[C@H]1CO2 | i | nt | nt | nt | nt | nt
